# Data taken from PubChem BioAssay AID504652 (National Center for Advancing Translational Sciences (NCATS), 2011).
# Hit rate of the full screen: of about 360,000 compounds, about 11,000 (3.1%) were called active. Cut-off read from the data, not from the text of the source: active = activity change below about -30%; inactive = the rest. This excerpt belongs to a sample that is enriched for actives.
# Biological target: D(1A) dopamine receptor (Homo sapiens) (UniProt P21728)
# Assay: Antagonist of Human D 1 Dopamine Receptor: qHTS
# Settings: HEK293 TREx D1 cells, calcium flux, dopamine EC80; at 10 µM; stronger effect = lower value
# Summary of the method: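 Tetracycline-induced HEK293 T-REx cells with force-coupled D1 receptor were loaded with a no-wash calcium dye. Compound was added after a 10 s baseline and read kinetically for 180 s; EC80 dopamine was then added and calcium flux followed another 180 s.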
# % is set by controls: 0 for no effect and ±100 for the full control effect.
# Chain of D(1A) dopamine receptor (Homo sapiens) (P21728 whole entry, looked up): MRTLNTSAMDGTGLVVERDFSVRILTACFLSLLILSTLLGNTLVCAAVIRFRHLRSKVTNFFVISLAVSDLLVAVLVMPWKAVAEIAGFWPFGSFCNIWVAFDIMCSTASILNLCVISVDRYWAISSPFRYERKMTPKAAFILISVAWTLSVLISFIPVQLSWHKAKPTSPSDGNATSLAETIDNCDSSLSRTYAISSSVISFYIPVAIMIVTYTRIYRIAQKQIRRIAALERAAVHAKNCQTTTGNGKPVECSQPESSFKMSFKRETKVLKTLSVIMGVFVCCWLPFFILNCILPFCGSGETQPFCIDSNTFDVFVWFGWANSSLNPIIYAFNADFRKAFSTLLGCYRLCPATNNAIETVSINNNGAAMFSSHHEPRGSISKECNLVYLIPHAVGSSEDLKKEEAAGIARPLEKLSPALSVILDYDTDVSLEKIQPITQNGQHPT
row,SMILES,"activity change, negative = inhibition"
1,COC(=O)[C@@H](NC(=O)Nc1cc(Cl)ccc1C)C(C)C,-41.7% (active)
2,Cc1ccc(OCCSc2nc(-c3cccs3)nc3cc(=O)[nH]n23)cc1Cl,-20.2% (inactive)
3,COc1cccc(NC(=S)N(Cc2ccc(C)cc2)Cc2ccccn2)c1,-4.38% (inactive)
4,O=C(NCCc1ccc(Cl)cc1Cl)c1cc([N+](=O)[O-])c[nH]c1=O,-1.06% (inactive)
5,O=C(Nc1cc(-c2nc3ccccc3o2)ccc1Cl)c1cc([N+](=O)[O-])ccc1N1CCOCC1,-2.21% (inactive)
6,CCOC(=O)c1c(C)oc2ccc(N(C(=O)c3ccncc3)S(=O)(=O)c3ccc(CC)cc3)cc12,-12.9% (inactive)
7,COc1cc(C)c(S(=O)(=O)N2CCOCC2)c(C)c1C,-2.39% (inactive)
8,CCOc1ccc(-c2cc3nc(C4CCN(C(=O)OC(C)(C)C)CC4)c(C(=O)Nc4cccc(CC)c4)cn3n2)cc1,2.76% (inactive)
9,COc1ccc(C(=O)N(Cc2ccccc2)c2ccc(C)cc2)cc1S(=O)(=O)N1CCOCC1,8.42% (inactive)
10,Cn1c(CC(=O)Nc2ccccc2)nnc1SCC(=O)c1ccccc1,-16.4% (inactive)
11,COc1ccccc1Nc1c2c(nc3ccc(NC(=O)/C=C/c4cc(OC)c(OC)c(OC)c4)cc13)CCCC2,3.33% (inactive)
12,CCOc1ccc(NC(=O)C(=O)NCCc2csc3nc(-c4ccccc4F)nn23)cc1,-3.3% (inactive)
13,CCOc1ccc(-c2cc3c(=O)n(CC(=O)NCc4ccc(OC)cc4)ccn3n2)cc1,8.73% (inactive)
14,CCCCN(CCCNC(=O)c1cc(Nc2ccccc2OC)nc2ccccc12)c1ccccc1,-1.02% (inactive)
15,Cc1ccc(N2CCN(S(=O)(=O)N(C)C)CC2)cc1Cl,-16.4% (inactive)
16,O=C(NCC(c1cccnc1)N1CCc2ccccc21)c1cccc(C(F)(F)F)c1 (stereo not drawn),4.34% (inactive)
17,COC(=O)c1sccc1NC(=S)Nc1ccc(C)cc1,-32.4% (active)
18,COc1ccc(CNC(=O)C2CC(c3ccc(C(F)(F)F)cc3)=NO2)cc1 (stereo not drawn),-1.82% (inactive)
19,Cn1nc(-c2ccccc2)c(-c2ccccc2)c(C(=O)Nc2ccc(S(N)(=O)=O)cc2)c1=O,-1.5% (inactive)
20,CSc1nn(Cc2cccc(C)c2)c(N)c1S(=O)(=O)c1ccccc1,-16.3% (inactive)
21,CC(C)(C)C(=O)NCCCNc1ccc([N+](=O)[O-])cc1,-35.6% (active)
22,CCOC(=O)c1ccc(NC(=O)C2CC(=O)N(c3ccc4c(c3)OCCO4)C2)cc1 (stereo not drawn),6.91% (inactive)
23,Cn1nc(C(F)(F)F)c2cc(C(=O)N3CCOCC3)sc21,6.73% (inactive)
24,COc1cccc(NC(=O)CN(C)C(=O)/C=C/c2cc(OC)ccc2OC)c1,24.2% (inactive)
25,CC(C)n1ncc2c(C(=O)NCc3ccccc3CN(C)C)cc(C3CC3)nc21,-37.6% (active)
26,Cc1nc(N)[nH]c(=O)c1Oc1cccc(C(F)(F)F)c1,7.25% (inactive)

row,SMILES,"activity change, negative = inhibition"
1,CCN(CC)CCn1c(N)c(S(=O)(=O)c2ccccc2)c2nc3ccccc3nc21,-52.8% (active)
2,CC1CN(CCCOc2ccccc2-c2ccccc2)CC(C)O1 (stereo not drawn),13.9% (inactive)
3,COc1ccc(NC(=O)CCN2CCN(CCO)CC2)cc1,-14% (inactive)
4,CCOC(=O)c1cccc(NS(=O)(=O)c2cn(C)c(C)n2)c1,0.648% (inactive)
5,Cn1nccc1C(=O)N1CCCC(C(=O)c2ccc(Oc3ccccc3)cc2)C1 (stereo not drawn),-33% (active)
6,CC(C)Cc1nnc(NC(=O)CCC(=O)Nc2ccc3cn[nH]c3c2)s1,-55.6% (active)
7,Cc1ccc(C)n1-c1nnc(N2CCC(C(=O)NCc3ccccc3Cl)CC2)s1,-0.53% (inactive)
8,CCC(=O)N1CCN=C1SCc1ccc(F)cc1,-8.09% (inactive)
9,S=C(NCc1cccs1)Nc1ccc(Cl)cc1,-26.2% (inactive)
10,O=C(C1CCCN(S(=O)(=O)c2cccc3nonc23)C1)N1CCN(c2ccccc2F)CC1 (stereo not drawn),10.7% (inactive)
11,Cn1nnc(NC(=O)CSc2ncn[nH]2)n1,-31.7% (active)
12,Cc1ccc(C)c(S(=O)(=O)n2nc(C)c(S(=O)(=O)N3CCC(C)CC3)c2C)c1,6.24% (inactive)
13,Cc1c(C(=O)NC(C)C2CC3CCC2C3)cccc1[N+](=O)[O-] (stereo not drawn),18.8% (inactive)
14,CC(C)CNC(=S)Nc1ccc(F)cc1,12.4% (inactive)
15,Cc1nc(SCc2ccc(F)cc2)c([N+](=O)[O-])[nH]1,8.5% (inactive)
16,CCOC(=O)c1cc(-c2ccccc2)n(-c2cccc(C(=O)Nc3cc(OC)cc(OC)c3)c2)c1C,-24.9% (inactive)
17,Cc1ccc(Cl)cc1NC(=O)CCC(=O)N1CC(C)Sc2ccccc21 (stereo not drawn),0.985% (inactive)
18,CCS(=O)(=O)c1nc(S(=O)(=O)c2ccc(C)cc2)c(NCc2ccc(Cl)cc2)s1,-4.62% (inactive)
19,CCc1nc2cccnc2n1-c1ccc(CC(=O)Nc2c(C)cccc2C)cc1,0.844% (inactive)
20,Cc1cccc(OCC(=O)N(Cc2ccc(C(C)C)cc2)Cc2ccco2)c1C,-14.7% (inactive)
21,CN(c1cccc(NC(=O)c2ccc(CN3CCc4ccccc4C3)cc2)c1)S(C)(=O)=O,-37.7% (active)
22,CCOc1ncccc1C(=O)NCCc1ccc(OC)cc1,8.92% (inactive)
23,COC(=O)C1=CN(c2ccc(F)c(F)c2)C=C(C(=O)OC)C1c1ccc([N+](=O)[O-])cc1,13.5% (inactive)
24,Cc1cccc(N2CCN(S(=O)(=O)c3ccc(-c4cc(C)no4)s3)CC2C)c1 (stereo not drawn),-39.9% (active)
25,COc1ccc(CCNC(=O)c2ccc(CSCc3ccc(C)cc3)o2)cc1OC,-24.7% (inactive)
26,CC(=O)c1c(C)n(S(=O)(=O)c2ccc(Cl)cc2)c2ccc(NS(=O)(=O)c3ccc(Cl)cc3)cc12,0.214% (inactive)

row,SMILES,"activity change, negative = inhibition"
1,Cc1ccsc1C1C(C#N)=C(N)OC2=C1C(=O)CC(C)C2 (stereo not drawn),-22.6% (inactive)
2,CCCn1c(NCc2ccc(N(CC)CC)cc2)nc2ccccc21,7.83% (inactive)
3,Cc1c(C)n(Cc2ccc(Cl)cc2)c2ccc(C(=O)N3CCN(c4ccccc4F)CC3)cc12,-18.2% (inactive)
4,Cc1ccc(S(=O)(=O)NCCC(=O)OCC(=O)N(C)c2ccccc2)cc1,-1.79% (inactive)
5,CCOC(=O)CSc1nnc(NC(=O)c2cccc(S(=O)(=O)N3CCCCC3)c2)s1,-31.1% (active)
6,Clc1ccc(-c2cc(COc3ccccc3)no2)cc1Cl,1.76% (inactive)
7,CCn1cc(CN2CCC(C(=O)Nc3cccc(-c4cccc(Cl)c4)c3)CC2)cn1,-38.6% (active)
8,CCOc1ccc(CNC(=O)C2CCN(c3nnc(-n4cccc4CNc4ccc(C)cc4)s3)CC2)cc1OC,4.12% (inactive)
9,CCOC(=O)c1ccc(N2C(=O)c3[nH]nc(-c4ccccc4)c3C2c2ccc(C(C)C)cc2)cc1 (stereo not drawn),49.1% (inactive)
10,Oc1ccc(-c2csc(Nc3cccnc3)n2)cc1,-30.4% (active)
11,c1ccc2cc(OCCN3CCCC3)ccc2c1,12.7% (inactive)
12,CCOC(=O)c1cc(NC(=O)c2ccc(Cl)cc2)c(=O)oc1-c1ccccc1,-34.6% (active)
13,COc1cccc(C(=O)Nc2ccc3oc(-c4ccc5ccccc5c4)nc3c2)c1,7.96% (inactive)
14,CCc1nnc(NC(=O)c2ccc(S(=O)(=O)NC3CCCCC3)cc2)s1,1.91% (inactive)
15,Cc1c(CNC2CCCCC2)c(C(=O)O)c(C)n1Cc1cccc(Cl)c1,-7.13% (inactive)
16,O=C(CC1Oc2ccccc2NC1=O)NCc1ccc(F)cc1 (stereo not drawn),-2.49% (inactive)
17,Cc1cc(N2CCN(c3cccc(C(F)(F)F)c3)CC2)n2nc(-c3ccccc3)nc2n1,23.9% (inactive)
18,CCCn1c2ccccc2c2cnn(CC(=O)N(C)c3ccccc3CC)c(=O)c21,-1.54% (inactive)
19,COc1cc2[nH]c(=O)n(Cc3ccc(C(=O)NCc4ccc(C)cc4)cc3)c(=O)c2cc1OC,1.6% (inactive)
20,Cc1ccc(C(=O)Cc2nnc(C)s2)cc1,7.19% (inactive)
21,CCOC(=O)c1cc(-c2ccc(OC)c(S(=O)(=O)Nc3ccc(OC)cc3OC)c2)on1,-13.6% (inactive)
22,COc1ccc(C2Nc3ccccc3C(=O)N2c2ccc(Cl)cc2)cc1Cn1cc([N+](=O)[O-])cn1 (stereo not drawn),-30.3% (active)
23,N#Cc1nc(/C=C/c2ccc(F)cc2)oc1NCc1ccc(F)cc1,4.43% (inactive)
24,CCC(=O)N1CCc2cc(Br)cc(S(=O)(=O)CCC(=O)N3CCN(c4ccc(F)cc4)CC3)c21,-13.8% (inactive)
25,CCc1ccc(S(=O)(=O)c2nnn3c2nc(N2CCN(CC)CC2)c2sccc23)cc1,8.88% (inactive)
26,CCS(=O)(=O)N1CCc2cc(C(=O)NCc3ccc(OC)cc3)ccc21,1.59% (inactive)
